We go through eight molecules from ChEMBL document CHEMBL1961873, “Compounds: GSK PKIS; Assays: Nanosyn kinase panel” (2012).

Experiment [1] addresses Glycogen synthase kinase-3 beta (Homo sapiens) (UniProt P49841). The conditions noted are these: at 1 µM.
The target of experiment [2] is Homeodomain-interacting protein kinase 1 (Homo sapiens) (UniProt Q86Z02). Particulars: at 0.1 µM.
The target is the same in experiment [3]. Particulars: at 1 µM.
Experiment [4] deals with T1, Homeodomain-interacting protein kinase 4 (Homo sapiens) (UniProt Q8NE63).
T1 sequence (whole entry): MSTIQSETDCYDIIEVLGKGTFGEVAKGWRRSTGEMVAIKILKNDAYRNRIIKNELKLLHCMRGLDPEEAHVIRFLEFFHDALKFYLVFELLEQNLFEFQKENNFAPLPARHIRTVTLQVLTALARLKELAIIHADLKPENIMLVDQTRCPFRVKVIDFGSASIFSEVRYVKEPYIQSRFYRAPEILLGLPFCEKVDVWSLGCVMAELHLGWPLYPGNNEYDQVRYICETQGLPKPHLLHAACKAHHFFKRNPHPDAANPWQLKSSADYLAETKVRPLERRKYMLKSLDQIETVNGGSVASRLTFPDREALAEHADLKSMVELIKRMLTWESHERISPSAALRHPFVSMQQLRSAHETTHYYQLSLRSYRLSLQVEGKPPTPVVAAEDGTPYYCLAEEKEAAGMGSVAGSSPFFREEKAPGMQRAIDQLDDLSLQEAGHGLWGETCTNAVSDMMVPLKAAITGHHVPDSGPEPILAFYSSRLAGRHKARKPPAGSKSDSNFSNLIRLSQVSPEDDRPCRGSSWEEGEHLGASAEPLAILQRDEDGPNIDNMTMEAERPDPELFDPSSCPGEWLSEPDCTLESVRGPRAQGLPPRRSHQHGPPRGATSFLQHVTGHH
Particulars: at 0.1 µM.

For experiment [5], the target named is T1, Homeodomain-interacting protein kinase 4 (Homo sapiens). Particulars: at 1 µM.
The target in experiment [6] is Mitogen-activated protein kinase 9 (Homo sapiens) (UniProt P45984). The conditions noted are these: at 0.1 µM.
The target is the same in experiment [7]. Particulars: at 1 µM.
Experiment [8] deals with Mitogen-activated protein kinase 1 (Homo sapiens) (UniProt P28482). Particulars: at 0.1 µM.
For experiment [9] the target is unchanged. The conditions noted are these: at 1 µM.
Experiment [10] concerns the target Mitogen-activated protein kinase 3 (Homo sapiens) (UniProt P27361). Particulars: at 0.1 µM.
For experiment [11] the target is unchanged. Particulars: at 1 µM.
Experiment [12] deals with SRSF protein kinase 3 (Homo sapiens) (UniProt Q9UPE1). The conditions noted are these: at 0.1 µM.
Experiment [13] has the same target. Particulars: at 1 µM.
Experiment [14] has as its target Mitogen-activated protein kinase 14 (Homo sapiens) (UniProt Q16539). Particulars: at 0.1 µM.
For experiment [15] the target is unchanged. Particulars: at 1 µM.
Experiment [16] deals with Mitogen-activated protein kinase 11 (Homo sapiens) (UniProt Q15759). The conditions noted are these: at 0.1 µM.
For experiment [17] the target is unchanged. Particulars: at 1 µM.
For experiment [18], the target named is T2, Mitogen-activated protein kinase 13 (Homo sapiens) (UniProt O15264).
T2 sequence (whole entry): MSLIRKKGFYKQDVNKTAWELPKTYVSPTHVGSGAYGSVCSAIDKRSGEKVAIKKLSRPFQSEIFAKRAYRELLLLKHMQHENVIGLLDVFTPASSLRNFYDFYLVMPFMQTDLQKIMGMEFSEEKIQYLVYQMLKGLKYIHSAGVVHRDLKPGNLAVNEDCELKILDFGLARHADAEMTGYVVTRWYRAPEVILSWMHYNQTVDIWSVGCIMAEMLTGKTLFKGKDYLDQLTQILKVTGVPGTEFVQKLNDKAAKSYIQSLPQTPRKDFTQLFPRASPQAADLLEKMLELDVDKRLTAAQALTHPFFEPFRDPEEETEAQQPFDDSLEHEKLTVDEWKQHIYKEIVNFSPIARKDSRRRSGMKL
The conditions noted are these: at 0.1 µM.

Experiment [19] concerns the target T2, Mitogen-activated protein kinase 13 (Homo sapiens). Particulars: at 1 µM.
The target in experiment [20] is T3, Mitogen-activated protein kinase 12 (Homo sapiens) (UniProt P53778).
T3 sequence (whole entry): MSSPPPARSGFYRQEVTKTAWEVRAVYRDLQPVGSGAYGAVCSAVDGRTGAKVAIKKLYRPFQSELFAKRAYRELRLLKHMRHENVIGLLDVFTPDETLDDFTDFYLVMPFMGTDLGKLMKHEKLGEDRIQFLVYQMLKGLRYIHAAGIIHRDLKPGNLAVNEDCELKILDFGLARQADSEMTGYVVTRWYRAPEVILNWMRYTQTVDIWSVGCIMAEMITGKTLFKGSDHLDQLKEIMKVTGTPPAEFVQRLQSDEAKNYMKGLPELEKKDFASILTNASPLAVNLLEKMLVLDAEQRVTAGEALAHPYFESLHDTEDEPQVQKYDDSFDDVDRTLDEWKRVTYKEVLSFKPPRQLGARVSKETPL
The conditions noted are these: at 0.1 µM.

Usually inhibition stands for the change of the read-out against control, counted positive when it falls.

Sequence of Glycogen synthase kinase-3 beta (Homo sapiens) (P49841 whole entry, looked up): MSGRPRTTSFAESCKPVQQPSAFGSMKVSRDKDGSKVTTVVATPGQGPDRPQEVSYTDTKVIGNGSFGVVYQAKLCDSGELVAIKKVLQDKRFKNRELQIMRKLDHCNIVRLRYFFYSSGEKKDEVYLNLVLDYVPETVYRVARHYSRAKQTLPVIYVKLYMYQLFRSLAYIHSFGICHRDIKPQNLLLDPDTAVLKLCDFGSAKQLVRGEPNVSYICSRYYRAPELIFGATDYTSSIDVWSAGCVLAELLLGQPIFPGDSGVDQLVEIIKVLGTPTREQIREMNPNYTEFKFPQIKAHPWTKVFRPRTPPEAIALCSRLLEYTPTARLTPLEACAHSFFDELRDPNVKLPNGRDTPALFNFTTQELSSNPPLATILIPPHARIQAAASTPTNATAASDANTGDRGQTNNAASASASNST
Sequence of Mitogen-activated protein kinase 11 (Homo sapiens) (Q15759 whole entry): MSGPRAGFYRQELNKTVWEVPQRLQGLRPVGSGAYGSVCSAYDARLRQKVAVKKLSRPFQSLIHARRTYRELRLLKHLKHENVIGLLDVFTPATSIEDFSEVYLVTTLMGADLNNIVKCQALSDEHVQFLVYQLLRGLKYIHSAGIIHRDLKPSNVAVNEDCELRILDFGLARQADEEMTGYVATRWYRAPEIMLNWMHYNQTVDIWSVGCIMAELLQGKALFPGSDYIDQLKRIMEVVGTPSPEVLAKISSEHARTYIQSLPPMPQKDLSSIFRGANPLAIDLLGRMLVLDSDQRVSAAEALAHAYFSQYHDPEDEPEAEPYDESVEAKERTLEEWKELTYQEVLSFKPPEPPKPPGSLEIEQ
Sequence of Mitogen-activated protein kinase 14 (Homo sapiens) (Q16539 whole entry): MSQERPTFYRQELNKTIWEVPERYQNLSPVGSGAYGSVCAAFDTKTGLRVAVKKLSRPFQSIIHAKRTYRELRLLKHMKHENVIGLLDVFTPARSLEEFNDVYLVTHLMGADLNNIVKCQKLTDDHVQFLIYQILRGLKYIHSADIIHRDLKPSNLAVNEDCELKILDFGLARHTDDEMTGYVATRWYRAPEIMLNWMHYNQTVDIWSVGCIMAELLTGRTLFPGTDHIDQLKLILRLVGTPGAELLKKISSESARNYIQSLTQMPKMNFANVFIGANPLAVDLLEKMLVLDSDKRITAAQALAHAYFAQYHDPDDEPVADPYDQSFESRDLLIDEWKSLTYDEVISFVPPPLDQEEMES
Sequence of Mitogen-activated protein kinase 3 (Homo sapiens) (P27361 whole entry): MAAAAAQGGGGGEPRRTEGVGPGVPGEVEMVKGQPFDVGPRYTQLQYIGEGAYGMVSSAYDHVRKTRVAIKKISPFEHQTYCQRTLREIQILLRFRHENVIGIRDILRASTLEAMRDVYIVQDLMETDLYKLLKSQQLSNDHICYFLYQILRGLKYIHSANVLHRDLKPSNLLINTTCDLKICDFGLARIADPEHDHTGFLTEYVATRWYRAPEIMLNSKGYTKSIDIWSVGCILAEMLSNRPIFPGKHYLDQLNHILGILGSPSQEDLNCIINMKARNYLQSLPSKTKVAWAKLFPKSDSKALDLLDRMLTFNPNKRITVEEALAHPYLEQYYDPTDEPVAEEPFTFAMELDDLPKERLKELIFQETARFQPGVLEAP
Sequence of Homeodomain-interacting protein kinase 1 (Homo sapiens) (Q86Z02 whole entry, looked up): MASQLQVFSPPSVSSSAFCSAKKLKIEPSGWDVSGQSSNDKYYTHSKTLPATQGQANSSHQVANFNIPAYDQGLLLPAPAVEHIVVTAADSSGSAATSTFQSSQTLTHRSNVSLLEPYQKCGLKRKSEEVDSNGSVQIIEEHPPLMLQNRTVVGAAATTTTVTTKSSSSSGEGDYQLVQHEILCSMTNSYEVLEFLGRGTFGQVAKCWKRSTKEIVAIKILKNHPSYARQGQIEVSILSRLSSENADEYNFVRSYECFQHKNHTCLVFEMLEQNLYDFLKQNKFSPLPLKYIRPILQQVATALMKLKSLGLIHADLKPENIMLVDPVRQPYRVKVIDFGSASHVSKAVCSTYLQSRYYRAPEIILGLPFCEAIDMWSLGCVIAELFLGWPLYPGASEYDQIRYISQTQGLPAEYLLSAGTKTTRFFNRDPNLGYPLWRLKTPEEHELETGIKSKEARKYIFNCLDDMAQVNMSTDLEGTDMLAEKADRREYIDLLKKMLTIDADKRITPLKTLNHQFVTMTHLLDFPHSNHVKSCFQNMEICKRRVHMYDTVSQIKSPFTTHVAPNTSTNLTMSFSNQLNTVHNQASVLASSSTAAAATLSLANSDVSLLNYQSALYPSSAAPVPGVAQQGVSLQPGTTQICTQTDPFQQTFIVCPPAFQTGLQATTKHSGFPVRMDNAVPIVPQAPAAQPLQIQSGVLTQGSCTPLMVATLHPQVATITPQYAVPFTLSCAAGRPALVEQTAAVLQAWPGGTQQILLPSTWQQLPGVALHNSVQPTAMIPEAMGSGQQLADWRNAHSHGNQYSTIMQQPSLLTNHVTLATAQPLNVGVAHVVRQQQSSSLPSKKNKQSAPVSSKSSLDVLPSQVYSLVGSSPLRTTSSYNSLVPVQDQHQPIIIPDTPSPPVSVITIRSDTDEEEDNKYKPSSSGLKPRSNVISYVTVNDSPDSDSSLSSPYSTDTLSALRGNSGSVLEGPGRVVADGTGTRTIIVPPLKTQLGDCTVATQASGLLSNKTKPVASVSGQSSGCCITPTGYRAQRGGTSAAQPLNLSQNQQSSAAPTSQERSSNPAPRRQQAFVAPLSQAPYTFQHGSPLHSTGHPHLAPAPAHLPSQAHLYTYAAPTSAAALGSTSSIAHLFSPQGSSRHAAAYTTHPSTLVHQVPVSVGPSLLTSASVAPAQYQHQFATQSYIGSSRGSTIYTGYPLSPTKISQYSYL
Sequence of SRSF protein kinase 3 (Homo sapiens) (Q9UPE1 whole entry): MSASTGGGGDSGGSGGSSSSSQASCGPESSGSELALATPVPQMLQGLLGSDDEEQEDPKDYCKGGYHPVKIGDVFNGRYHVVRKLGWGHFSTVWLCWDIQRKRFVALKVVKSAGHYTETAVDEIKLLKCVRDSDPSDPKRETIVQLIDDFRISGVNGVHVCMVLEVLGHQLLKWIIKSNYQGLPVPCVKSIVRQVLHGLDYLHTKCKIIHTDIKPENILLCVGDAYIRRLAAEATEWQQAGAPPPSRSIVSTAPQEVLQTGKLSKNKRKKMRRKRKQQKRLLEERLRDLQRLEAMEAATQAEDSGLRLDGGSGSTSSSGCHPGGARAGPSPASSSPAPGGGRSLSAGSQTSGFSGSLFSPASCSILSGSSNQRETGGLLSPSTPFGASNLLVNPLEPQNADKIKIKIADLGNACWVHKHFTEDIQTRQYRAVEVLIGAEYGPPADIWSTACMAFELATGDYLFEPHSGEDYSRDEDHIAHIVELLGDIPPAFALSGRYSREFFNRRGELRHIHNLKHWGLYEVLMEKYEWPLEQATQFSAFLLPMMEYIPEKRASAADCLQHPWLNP
Sequence of Mitogen-activated protein kinase 9 (Homo sapiens) (P45984 whole entry, looked up): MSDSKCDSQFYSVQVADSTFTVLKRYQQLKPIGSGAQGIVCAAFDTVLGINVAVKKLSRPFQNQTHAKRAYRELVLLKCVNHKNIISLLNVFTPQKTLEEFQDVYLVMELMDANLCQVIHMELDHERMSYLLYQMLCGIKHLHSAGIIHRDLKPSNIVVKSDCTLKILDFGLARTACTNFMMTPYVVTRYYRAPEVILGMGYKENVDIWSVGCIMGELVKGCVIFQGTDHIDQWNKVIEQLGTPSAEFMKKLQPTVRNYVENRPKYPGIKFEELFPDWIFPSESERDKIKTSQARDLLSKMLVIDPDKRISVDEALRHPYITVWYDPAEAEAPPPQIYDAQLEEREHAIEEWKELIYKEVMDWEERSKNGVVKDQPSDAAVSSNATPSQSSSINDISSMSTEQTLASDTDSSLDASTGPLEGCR
Sequence of Mitogen-activated protein kinase 1 (Homo sapiens) (P28482 whole entry): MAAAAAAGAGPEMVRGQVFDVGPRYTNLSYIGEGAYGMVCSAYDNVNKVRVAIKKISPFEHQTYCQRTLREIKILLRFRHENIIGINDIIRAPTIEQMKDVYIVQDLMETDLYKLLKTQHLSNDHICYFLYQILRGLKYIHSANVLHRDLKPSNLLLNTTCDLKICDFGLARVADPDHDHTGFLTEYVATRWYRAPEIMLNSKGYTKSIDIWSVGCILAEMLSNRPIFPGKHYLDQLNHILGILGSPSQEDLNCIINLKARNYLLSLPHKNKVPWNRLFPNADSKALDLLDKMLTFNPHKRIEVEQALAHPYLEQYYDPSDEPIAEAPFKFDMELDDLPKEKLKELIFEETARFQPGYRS

Consider `CN(C)c1ccc2c(c1)/C(=C/Nc1ccc(S(N)(=O)=O)cc1)C(=O)N2`, for which the inhibition in experiment [1] is 24.2%; in experiment [2] it was 0.15%; in experiment [3] it was 12%; in [4], -0.09%; in [5], 6.94%; in experiment [6] it was 3.27%. Besides, the inhibition in experiment [7] is 2.71%; in [8] it was 1.12%; in [9] it was 2.53%; in experiment [10], 0.06%; in experiment [11], 2.21%; in experiment [12], -1.98%. The inhibition was -1.04% in experiment [13]; 1.18% in [14]; 2.39% in [15]; 1.4% in experiment [16]; 0.72% in experiment [17]; 6.36% in experiment [18]. In addition, the inhibition in [19] is 1.98%; in [20], 2.6%.
As for `Clc1ccc(CNc2nccc(-c3cnn4ncccc34)n2)cc1`, the inhibition worked out at 11.6% in [1]; 14.8% in experiment [2]; 57.9% in [3]; 11.9% in experiment [4]; 49% in [5]; 3.52% in experiment [6]. The inhibition in [7] was 5.1%; in [8], 4.19%; in experiment [9], 3.23%; in experiment [10], 3.04%; in [11], 1.44%; in [12] it was -0.1%. Also, the inhibition in experiment [13] is -3.75%; in [14], 2.58%; in experiment [15], 7.97%; in [16] it was 1.06%; in experiment [17], 6.53%; in experiment [18] it was -0.19%. The values for the inhibition in [19] and in experiment [20] were 2.4% and 0.66%, respectively.
As to `NC(=O)Cc1ccccc1Oc1nccc(-c2c(-c3ccc(F)cc3)ncn2C2CCNCC2)n1`, the inhibition in experiment [1] is 1.98%; in [2] it was 0.04%; in experiment [3], -0.28%; in experiment [4], 1.66%; in [5], 3.18%; in experiment [8] it was 0.51%. For the same molecule, the inhibition is 4.48% in experiment [9]; 1.47% in [10]; 2.24% in experiment [11]; -0.6% in [12]; 0.09% in experiment [13].
`COc1cc2ncn(-c3cc(OCc4cccs4)c(C(N)=O)s3)c2cc1OC`: the inhibition came to 7.28% in experiment [1]; 1.93% in experiment [2]; 18.1% in [3]; 20.2% in [4]; 63.3% in experiment [5]; 0.6% in [6]. The inhibition in experiment [7] was 4.51%; in experiment [8], 5.16%; in [9], 2.33%; in experiment [10] it was 3.68%; in experiment [11], 4.45%; in experiment [12], 0.87%. The inhibition in experiment [14] is 16.9%; in [15], 12.3%; in experiment [16] it was 3.88%; in [17] it was 5.4%; in [18], 0.78%; in experiment [19], 1.21%. The inhibition in experiment [20] came to 2%.
On to `Fc1ccc(-c2ncn(C3CCNCC3)c2-c2ccnc(Oc3ccc4c(c3)OCO4)n2)cc1`, for which the inhibition came to 4.03% in [1]; 1.02% in experiment [2]; 5.62% in [3]; 4.86% in [4]; 7.7% in [5]; 7.64% in [8]. For the same molecule, the inhibition in experiment [9] turned out to be 11.4%; in experiment [10], 5.84%; in [11], 10.1%; in experiment [12], 1.72%; in experiment [13], 6.43%.
`Cc1nnc(-c2ccc(C)c(-c3ccc(C(=O)NCc4ccc(Cl)cc4)cc3)c2)o1`: the inhibition is 4.25% in experiment [1]; -2.88% in [2]; -3.98% in experiment [3]; -0.69% in experiment [4]; 0.29% in experiment [5]; 4.09% in experiment [6]. Moreover, the inhibition was 4.44% in experiment [7]; 8.3% in [8]; 4.45% in [9]; 2.96% in experiment [10]; 3.65% in experiment [11]; -1.7% in [12]. Also, the inhibition in [13] was -0.7%; in [14], 9.97%; in experiment [15] it was 54.2%; in experiment [16], 6.73%; in [17], 27.7%; in experiment [18] it was 1.96%. The inhibition in experiment [19] was determined as 3.99%; in experiment [20], 1.42%.
On to `CCS(=O)(=O)c1ccc(OC)c(Nc2ncc(-c3ccccc3Cl)o2)c1`, for which the inhibition amounted to 1.12% in [1]; 1.24% in experiment [2]; 9.06% in experiment [3]; 8.83% in [4]; 47.5% in [5]; 1.42% in [6]. Besides, the inhibition in [7] was found to be 1.23%; in [8], 0.66%; in experiment [9] it was 0.84%; in experiment [10], 1.66%; in experiment [11], 0.91%; in [12], 0.64%. Also, the inhibition in [13] is 3.28%; in experiment [14], 7.68%; in experiment [15], 12.2%; in experiment [16] it was 2.55%; in experiment [17], 5.3%; in experiment [18] it was 1.24%. Besides, the values for the inhibition in experiment [19] and in experiment [20] were 1.41% and 5.31%, respectively.
Regarding `O=C(Nc1n[nH]c2cc(-c3ccccc3)ccc12)C1CC1`, the inhibition in experiment [2] is 0.47%; in experiment [3] it was 0.72%; in experiment [4], 1.87%; in [5] it was 3.44%; in experiment [6], 6.25%; in experiment [7], 7.19%. Further, the inhibition in experiment [8] is 2.48%; in experiment [9] it was 6.01%; in experiment [10], 4.31%; in experiment [11], 4.97%; in experiment [12], -0.47%; in [13], -0.2%. For the same molecule, the inhibition was 4.83% in [14]; 11.2% in [15]; 4.66% in [16]; 6.34% in experiment [17]; 3.31% in [18]; 5.86% in experiment [19]. The inhibition in experiment [20] came out at 6.09%.
